The results in this text go back to ChEMBL document CHEMBL2218924, “A broad activity screen in support of a chemogenomic map for kinase signalling research and drug discovery” (Biochem J, 2013).

Test [1] addresses Protein kinase C eta type (Homo sapiens) (UniProt P24723). The conditions noted are these: at 10 µM.
Test [2] has as its target T1, Protein kinase C iota type (Homo sapiens) (UniProt P41743).
T1 sequence (whole entry): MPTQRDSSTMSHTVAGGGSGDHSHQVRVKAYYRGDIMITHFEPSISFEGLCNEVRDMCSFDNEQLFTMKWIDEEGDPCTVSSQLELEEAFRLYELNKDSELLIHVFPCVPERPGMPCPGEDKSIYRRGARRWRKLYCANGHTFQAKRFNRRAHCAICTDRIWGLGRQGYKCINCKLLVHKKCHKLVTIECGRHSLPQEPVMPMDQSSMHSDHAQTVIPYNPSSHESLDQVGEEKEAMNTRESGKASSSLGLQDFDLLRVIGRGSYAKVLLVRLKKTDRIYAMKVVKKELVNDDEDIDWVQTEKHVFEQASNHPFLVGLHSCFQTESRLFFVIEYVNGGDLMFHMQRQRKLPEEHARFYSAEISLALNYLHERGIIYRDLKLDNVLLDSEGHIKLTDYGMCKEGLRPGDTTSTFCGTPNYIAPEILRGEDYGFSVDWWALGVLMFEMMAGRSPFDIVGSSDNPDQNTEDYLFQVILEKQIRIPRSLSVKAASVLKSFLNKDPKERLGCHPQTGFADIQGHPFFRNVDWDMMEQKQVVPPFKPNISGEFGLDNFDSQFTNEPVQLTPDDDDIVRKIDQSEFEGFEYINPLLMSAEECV
The note with it: at 1 µM.

Test [3] has as its target T1, Protein kinase C iota type (Homo sapiens). The conditions noted are these: at 10 µM.
Test [4] deals with T2, Serine/threonine-protein kinase D1 (Homo sapiens) (UniProt Q15139).
T2 sequence (whole entry): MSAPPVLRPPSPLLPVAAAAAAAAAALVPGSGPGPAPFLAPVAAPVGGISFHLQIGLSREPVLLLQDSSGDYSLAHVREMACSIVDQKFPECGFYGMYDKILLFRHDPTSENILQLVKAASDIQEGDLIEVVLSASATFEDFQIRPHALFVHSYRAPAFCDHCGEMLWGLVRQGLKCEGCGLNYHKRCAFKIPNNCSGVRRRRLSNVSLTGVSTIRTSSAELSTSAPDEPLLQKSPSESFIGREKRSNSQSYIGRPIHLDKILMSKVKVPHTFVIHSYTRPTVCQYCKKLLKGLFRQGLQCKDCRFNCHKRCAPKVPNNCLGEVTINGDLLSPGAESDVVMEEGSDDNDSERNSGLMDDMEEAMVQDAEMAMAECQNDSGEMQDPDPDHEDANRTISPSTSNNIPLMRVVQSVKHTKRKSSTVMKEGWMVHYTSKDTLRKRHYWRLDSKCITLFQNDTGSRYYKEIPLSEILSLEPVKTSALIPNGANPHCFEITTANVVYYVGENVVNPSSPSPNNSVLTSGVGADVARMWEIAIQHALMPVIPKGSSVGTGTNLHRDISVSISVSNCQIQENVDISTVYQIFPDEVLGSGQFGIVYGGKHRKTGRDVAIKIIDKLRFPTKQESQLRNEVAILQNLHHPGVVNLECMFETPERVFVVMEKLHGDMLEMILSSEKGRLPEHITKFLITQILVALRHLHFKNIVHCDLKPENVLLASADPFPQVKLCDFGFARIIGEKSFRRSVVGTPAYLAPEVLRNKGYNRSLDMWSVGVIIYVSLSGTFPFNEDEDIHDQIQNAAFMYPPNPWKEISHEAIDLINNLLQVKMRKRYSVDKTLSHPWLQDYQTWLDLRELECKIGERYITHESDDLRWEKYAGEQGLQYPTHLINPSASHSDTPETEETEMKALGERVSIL
The note with it: at 1 µM.

For test [5], the target named is T2, Serine/threonine-protein kinase D1 (Homo sapiens). The note with it: at 10 µM.
For test [6], the target named is T3, Serine/threonine-protein kinase D2 (Homo sapiens) (UniProt Q9BZL6).
T3 sequence (whole entry): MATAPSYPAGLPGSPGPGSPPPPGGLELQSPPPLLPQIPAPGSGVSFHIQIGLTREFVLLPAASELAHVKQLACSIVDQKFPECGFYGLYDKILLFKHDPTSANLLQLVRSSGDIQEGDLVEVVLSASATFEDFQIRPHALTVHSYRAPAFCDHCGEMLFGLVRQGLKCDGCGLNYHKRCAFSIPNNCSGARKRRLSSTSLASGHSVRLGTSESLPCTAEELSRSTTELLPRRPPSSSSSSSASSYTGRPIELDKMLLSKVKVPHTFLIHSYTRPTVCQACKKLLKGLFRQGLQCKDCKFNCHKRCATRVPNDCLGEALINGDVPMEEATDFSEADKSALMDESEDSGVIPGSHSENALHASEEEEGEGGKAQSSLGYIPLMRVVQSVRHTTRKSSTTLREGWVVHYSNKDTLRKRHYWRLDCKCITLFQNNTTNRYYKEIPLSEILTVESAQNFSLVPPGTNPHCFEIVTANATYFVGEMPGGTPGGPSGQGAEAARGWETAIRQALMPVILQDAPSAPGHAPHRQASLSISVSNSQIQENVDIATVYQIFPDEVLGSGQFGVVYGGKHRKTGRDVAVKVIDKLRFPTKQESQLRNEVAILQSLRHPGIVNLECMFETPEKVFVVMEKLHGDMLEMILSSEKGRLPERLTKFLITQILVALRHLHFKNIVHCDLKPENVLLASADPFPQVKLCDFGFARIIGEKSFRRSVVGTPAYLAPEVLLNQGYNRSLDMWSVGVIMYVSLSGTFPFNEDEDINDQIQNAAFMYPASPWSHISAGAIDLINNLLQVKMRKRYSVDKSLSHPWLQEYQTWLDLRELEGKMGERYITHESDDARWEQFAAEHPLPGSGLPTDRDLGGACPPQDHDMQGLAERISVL
The note with it: at 10 µM.

Test [7] deals with Protein kinase C theta type (Homo sapiens) (UniProt Q04759). The note with it: at 1 µM.
The target is the same in test [8]. The conditions noted are these: at 10 µM.
The target in test [9] is T3, Serine/threonine-protein kinase D2 (Homo sapiens). The conditions noted are these: at 1 µM.
Test [10] deals with Protein kinase C eta type (Homo sapiens) (UniProt P24723). The conditions noted are these: at 1 µM.
Chain of Protein kinase C eta type (Homo sapiens) (P24723 whole entry): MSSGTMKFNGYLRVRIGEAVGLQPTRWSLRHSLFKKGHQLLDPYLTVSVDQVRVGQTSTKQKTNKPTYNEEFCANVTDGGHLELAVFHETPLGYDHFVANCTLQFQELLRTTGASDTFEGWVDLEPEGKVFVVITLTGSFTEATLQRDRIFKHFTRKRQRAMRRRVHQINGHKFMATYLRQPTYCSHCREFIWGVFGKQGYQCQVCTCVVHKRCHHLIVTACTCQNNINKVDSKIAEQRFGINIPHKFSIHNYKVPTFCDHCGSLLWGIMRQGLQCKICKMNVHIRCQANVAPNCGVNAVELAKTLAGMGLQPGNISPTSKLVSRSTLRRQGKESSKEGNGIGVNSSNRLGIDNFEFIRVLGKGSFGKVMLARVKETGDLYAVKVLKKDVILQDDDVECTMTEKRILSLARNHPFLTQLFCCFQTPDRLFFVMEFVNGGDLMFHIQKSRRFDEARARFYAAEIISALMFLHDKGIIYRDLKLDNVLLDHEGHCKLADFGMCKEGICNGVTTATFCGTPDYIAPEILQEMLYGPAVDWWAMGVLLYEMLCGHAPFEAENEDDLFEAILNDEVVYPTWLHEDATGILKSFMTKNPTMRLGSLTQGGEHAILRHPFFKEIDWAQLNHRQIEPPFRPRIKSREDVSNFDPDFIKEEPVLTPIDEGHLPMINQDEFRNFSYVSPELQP

Chain of Protein kinase C theta type (Homo sapiens) (Q04759 whole entry, looked up): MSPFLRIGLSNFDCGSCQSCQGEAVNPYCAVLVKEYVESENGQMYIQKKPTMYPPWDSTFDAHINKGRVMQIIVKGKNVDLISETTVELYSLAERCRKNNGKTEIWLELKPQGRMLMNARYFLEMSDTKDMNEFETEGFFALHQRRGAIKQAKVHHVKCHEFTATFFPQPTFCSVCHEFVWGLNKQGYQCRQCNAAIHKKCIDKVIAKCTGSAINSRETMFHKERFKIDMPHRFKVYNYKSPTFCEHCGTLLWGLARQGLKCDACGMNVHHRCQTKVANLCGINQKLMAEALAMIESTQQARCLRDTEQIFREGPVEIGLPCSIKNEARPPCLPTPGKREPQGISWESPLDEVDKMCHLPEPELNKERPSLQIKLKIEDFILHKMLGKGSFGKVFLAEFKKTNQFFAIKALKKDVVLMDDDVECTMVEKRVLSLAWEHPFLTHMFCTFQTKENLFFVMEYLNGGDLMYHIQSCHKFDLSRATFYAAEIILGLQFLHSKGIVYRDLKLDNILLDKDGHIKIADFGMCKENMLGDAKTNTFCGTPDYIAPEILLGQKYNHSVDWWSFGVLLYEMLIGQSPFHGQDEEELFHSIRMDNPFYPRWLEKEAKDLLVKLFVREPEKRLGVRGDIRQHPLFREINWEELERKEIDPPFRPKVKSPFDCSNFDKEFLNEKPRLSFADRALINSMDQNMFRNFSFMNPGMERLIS

For `CC(C)N(CCC(=O)c1ccc2ccccc2c1)Cc1ccccc1`, the residual activity – broadly, the signal under treatment as a percentage of the control signal – in test [1] is 76%; in [2], 77% (inactive); in test [3], 72%; in test [4], 74%; in test [5] it was 84%.
Regarding `CCN1/C(=C/C(C)=O)Sc2ccc(OC)cc21`, the results for the residual activity in test [4], in test [5] and in test [6] were 59%, 18% and 70%, respectively.
For the molecule `O=C1Nc2ccccc2/C1=C\c1c(Cl)[nH]c2ccccc12`, the residual activity came out at 80% in test [1]; 81% in [7]; 71% in [8]; 99% in test [4]; 65% in test [5].
With `O=C(CCCc1ccc(-c2ccccc2F)cc1)Nc1ccc(O)cc1`, the residual activity in test [7] was determined as 100%; in test [8], 105%; in test [9], 110%; in test [6], 98%.
Consider `CCCCc1c(-c2ccc(OC)cc2)[nH]c2nccnc12`, for which the residual activity in test [7] is 90%; in [8], 83%; in [2] it was 112% (inactive); in [4], 121%; in test [5], 84%.
For `CN([C@@H](Cc1ccc(OS(=O)(=O)c2cccc3cnccc23)cc1)C(=O)N1CCN(c2ccccc2)CC1)S(=O)(=O)c1cccc2cnccc12`, the residual activity in [10] stood at 116%; in test [1], 100%; in test [4] it was 113%; in [6] it was 79%.
`COc1ccc(-c2cnc3c(-c4ccsc4)cnn3c2)cc1`: the residual activity in test [1] is 76%; in test [2], 81% (inactive); in test [3], 77%; in test [4] it was 84%; in test [5] it was 97%.
Consider `N#C/C(=C1/Nc2ccccc2S1)c1ccnc(NCCc2cccnc2)n1`, for which the residual activity in test [7] was 95%; in test [8], 72%; in test [4], 73%; in test [5], 36%.
In the case of `N#C/C(=C\c1ccc(O)c(O)c1)C(=O)NCc1ccccc1`, the residual activity was 82% in test [1] and 102% in test [6].
On to `CCOc1nc(NC(=O)Cc2cc(OC)ccc2OC)cc(N)c1C#N`, for which, in test [5], the residual activity is 54%.
`COc1ccc(CNC(=O)Nc2ncc([N+](=O)[O-])s2)cc1`: the residual activity in test [2] was 110% (inactive); in test [3] it was 110%.
For `NC(=O)c1cccc(-c2cc(Nc3ccc(OC(F)(F)F)cc3)ncn2)c1`, the residual activity in [1] is 91%; in [2], 92% (inactive); in [3] it was 69%; in test [6] it was 91%.
Regarding `Nc1nc(Nc2ccc(S(N)(=O)=O)cc2)nn1C(=O)c1c(F)cccc1F`, the residual activity is 64% in [1]; 30% in test [7]; 20% in test [8]; 109% (inactive) in test [2]; 100% in test [3]; 75% in test [4]. Moreover, the residual activity in test [5] was found to be 19%; in test [9], 113%; in [6] it was 78%.
Take `COc1ccc(COc2ccc(Cc3cnc(N)nc3N)cc2OC)cc1`: the residual activity in test [4] amounted to 81%; in test [5], 77%.
Take `NC(=O)c1ccc(-c2nc(-c3ccc4c(c3)OCCO4)c(-c3ccccn3)[nH]2)cc1`: the residual activity in test [10] amounted to 94%; in [1], 88%; in test [4] it was 87%; in test [5], 62%; in test [9] it was 98%; in test [6], 87%.
`Cc1cc(C)c(/C=C2\C(=O)Nc3ccccc32)[nH]1`: the residual activity came out at 103% in test [7] and 78% in test [4].
As to `CN(C)S(=O)(=O)c1ccc2c(c1)/C(=C/c1cc3c([nH]1)CCCC3)C(=O)N2`, the residual activity was 93% in [7]; 72% in test [8]; 99% (inactive) in test [2]; 114% in [3]; 91% in test [4].
Take `Nc1nccc(-c2c(-c3ccc(F)cc3)ncn2C2CCNCC2)n1`: the residual activity came to 114% in [10]; 70% in test [1]; 46% in test [4]; 3% in [5]; 49% in test [6].
With `N#Cc1c(NC(=O)c2cccc3ccccc23)sc2c1CCCC2`, the residual activity in test [10] was 91%; in [1], 92%; in test [4] it was 92%; in test [5], 83%; in [6] it was 93%.
As for `Oc1cccc(-c2nc(N3CCOCC3)c3oc4ncccc4c3n2)c1`, the residual activity in test [7] was 84%; in test [8] it was 86%; in test [2], 89% (inactive); in test [4], 97%; in [5], 89%.
On to `CCN(CC)CCNC(=O)c1c(C)[nH]c(/C=C2\C(=O)Nc3ccc(Cl)cc32)c1C`, for which the residual activity in [4] worked out at 38%; in test [5], 4%; in [9], 73%; in test [6], 16%.
